PubChem BioAssay AID743171 (National Center for Advancing Translational Sciences (NCATS), 2013)
“And” between values parts separate entries of the source, which are not always exact repeats. Equal values may be shown once. Inconclusive results are not listed. The source made the active and inactive calls. Calls come from the whole dose curve; as a rule, active = well fitted inhibition curve with a large enough effect; inconclusive = small, poorly fitted or top-dose-only effect; inactive = flat fitted curve, though single readings scatter.

Molecular target: 15-hydroxyprostaglandin dehydrogenase [NAD(+)] (Homo sapiens) (UniProt P15428)
Sequence (P15428 whole entry, looked up): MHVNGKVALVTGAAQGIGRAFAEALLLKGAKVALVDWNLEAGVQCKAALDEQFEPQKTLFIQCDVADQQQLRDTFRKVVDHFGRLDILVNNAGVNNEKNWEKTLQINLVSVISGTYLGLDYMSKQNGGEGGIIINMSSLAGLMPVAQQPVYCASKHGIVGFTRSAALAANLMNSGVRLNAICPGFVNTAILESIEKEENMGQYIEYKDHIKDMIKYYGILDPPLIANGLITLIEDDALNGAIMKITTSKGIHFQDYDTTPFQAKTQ
Assay: Extended Characterization of HPGD Inhibitors: Activity in Primary Assay (HPGD)
Conditions: recombinant HPGD, NADH fluorescence, PGE2 substrate; series mostly up to 57.1 µM
How it was run: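 Enzyme (20 nM final) preincubated 15 min at room temperature with compounds across several concentrations (qHTS); reaction started with NAD+ and PGE2 (1 mM and 30 uM in substrate solution). NADH fluorescence (ex 340/em 450) read kinetically, last-minus-first normalized to controls.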

Potency, active:
CC(C)(C)n1cnc2cc(C(=O)N3CCCCC3)ccc21 34.1 nM, N#Cc1cccc(CSc2nc3ncc(Br)cc3[nH]2)c1 136 nM, Cc1cccc(-n2cnc3cc(C(=O)N4CCCC4)ccc32)c1 383 nM, Cc1cc(-c2nnc3n2CCCCC3)c(C)n1-c1ccncc1 383 nM, Cc1cccc(-n2cnc3cc(C(=O)NC4CCCC4)ccc32)c1 961 nM, Cc1ccccc1CSc1nc2ncc(Br)cc2[nH]1 76.4 nM, CCOC(=O)c1ccc(-n2cnc3cc(C(=O)N4CCCCC4)ccc32)cc1 13.6 nM, O=C(c1ccc2c(c1)ncn2-c1ccc(C(F)(F)F)cc1)N1CCCCC1 85.7 nM, Cc1cc(-c2nnc3n2CCCCC3)c(C)n1-c1ccc([N+](=O)[O-])cc1 108 nM, CC(C)(C)c1ccc(-n2cnc3cc(C(=O)N4CCCCC4)ccc32)cc1 54.1 nM, Cc1cc(-c2nnc3n2CCCCC3)c(C)n1-c1ccc(F)cc1 121 nM, O=C(c1ccc2c(c1)ncn2-c1cccc(C(F)(F)F)c1)N1CCCCC1 48.2 nM, Cc1cccc(-n2cnc3cc(C(=O)N4CCC(C#N)CC4)ccc32)c1 19200 nM, Brc1cnc2nc(SCc3cccnc3)[nH]c2c1 1360 nM, O=C(c1ccc2c(c1)ncn2-c1ccc(Cl)cc1)N1CCCCC1 21.5 nM, Cc1cc(-c2nnc3n2CCCCC3)c(C)n1-c1cccc(C#N)c1 76.4 nM, Clc1ccccc1CSc1nc2ncc(Br)cc2[nH]1 54.1 nM, Cc1cccc(-n2cnc3cc(C(=O)N4CCN(C)CC4)ccc32)c1 2710 nM, Brc1cnc2nc(SCc3ccccc3)[nH]c2c1 8570 nM, O=C(c1ccc2c(c1)ncn2-c1cccc(Cl)c1)N1CCCCC1 12.1 nM, Cc1cccc(-n2cnc3cc(C(=O)N4CCCC(C(C)C)C4)ccc32)c1 (stereo not given) 48.2 nM, Cc1cc(-c2nnc3n2CCCCC3)c(C)n1-c1cccc(Cl)c1 34.1 nM, Cc1cc(-c2nnc3n2CCCCC3)c(C)n1-c1ccccn1 1080 nM, Cc1cccc(-n2cnc3cc(C(=O)N4CCC(C(F)(F)F)CC4)ccc32)c1 1520 nM, Cc1cccc(-n2cnc3cc(C(=O)N4CCCCC4)ccc32)c1 34.1 nM and 19.2 nM, Cc1cc(-c2nnc3n2CCCCCCC3)c(C)n1-c1ccccc1 383 nM, c1ccc(-n2ccc(-c3nnc4n3CCCCC4)c2)cc1 607 nM, c1ccc(-n2cc(-c3nnc4n3CCCCC4)cn2)cc1 3830 nM, Cc1cccc(-n2cnc3cc(C(=O)N4CCOCC4)ccc32)c1 3040 nM, COc1cccc(-n2cnc3cc(C(=O)N4CCCCC4)ccc32)c1 19.2 nM
